These results are taken from the supplement of paper PMC12669032.

Where “and” joins values, the source holds several entries; their conditions need not be identical. Equal entries are not always repeated.

The test system of the first experiment is Coprococcus comes. Kind of experiment: growth AUC relative to DMSO control (median of replicates) (fraction); higher = more growth (less inhibition), active = hit call of the paper. The note with it: 20 µM; 24 h. The method, boiled down: (§1)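 Hourly OD600 readings over 24 h tracked anaerobic gut bacterial monocultures grown at 37 °C in mGAM from OD600 0.05 with 20 µM compound (1% DMSO). After the minimum OD was set to 0, area under the growth curve was normalised to the plate median of solvent-only wells, or to row and column medians on the industrial chemical plate. Values are medians of three biological replicates grown on separate days.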
Take `C/C(=N\NC(=O)Nc1cc(F)cc(F)c1)c1ncccc1C(=O)[O-].[Na+]`: the “growth AUC” value is 1.01 (inactive).

`OC(Cc1ccccc1Cl)(Cn1cncn1)C1(Cl)CC1` (configuration not stated): the “growth AUC” value was 0.963 (inactive).

As for `COC(=O)C1(O)c2ccccc2-c2ccccc21`, the “growth AUC” value is 0.939 (inactive).

For the compound `Cc1occc1C(=O)Nc1ccccc1`, the “growth AUC” value is 0.977 (inactive).

In the case of `Clc1ccc(C(c2ccc(Cl)cc2)C(Cl)Cl)cc1`, the “growth AUC” value is 1.01 (inactive).

As for `CC1(C)C(C=C(Cl)Cl)C1C(=O)OC(C#N)c1ccc(F)c(Oc2ccccc2)c1` (mixture of isomers), the “growth AUC” value was 0.981 (inactive).

For `COc1cc(C)c(C(=O)c2c(OC)ccc(Br)c2C)c(OC)c1OC`, the “growth AUC” value is 1.04 (inactive).

Take `Cc1ccc(NC(=O)c2snnc2C)cc1Cl`: the “growth AUC” value was 0.965 (inactive).

With `CN(C)C(=O)C(c1ccccc1)c1ccccc1`, the “growth AUC” value was 0.974 (inactive).

On to `Cc1cnc(C2=NC(C)(C(C)C)C(=O)N2)c(C(=O)O)c1` (configuration not stated), for which the “growth AUC” value was 1 (inactive).

For `CCNc1nc(NCC)nc(SC)n1`, the “growth AUC” value was 0.99 (inactive).

With `O=c1oc2ccccc2c(O)c1C1CC(c2ccc(-c3ccccc3)cc2)Cc2ccccc21` (configuration not stated), the “growth AUC” value was 0.946 (inactive).

Turning to `Oc1ccc(-c2ccccc2)cc1`, the “growth AUC” value was 1.01 (inactive).

On to `CNC(=O)N(C)c1nnc(C(C)(C)C)s1`, for which the “growth AUC” value is 0.995 (inactive).

Turning to `COP(=O)(OC)Oc1ccc(SC)c(C)c1`, the “growth AUC” value was 0.991 (inactive).

With `CC(C)N1C(=O)c2ccccc2NS1(=O)=O`, the “growth AUC” value is 1.05 (inactive).

For the compound `COP(=O)(OC)C(O)C(Cl)(Cl)Cl` (configuration not stated), the “growth AUC” value was 1.03 (inactive).

For the compound `CCOP(=O)(NC(C)C)Oc1ccc(S(C)(=O)=O)c(C)c1` (configuration not stated), the “growth AUC” value is 1.06 (inactive).

In the case of `CCOP(=S)(OCC)SCS(=O)(=O)C(C)(C)C`, the “growth AUC” value is 0.991 (inactive).

Take `CCCN(CC1CC1)c1c([N+](=O)[O-])cc(C(F)(F)F)cc1[N+](=O)[O-]`: the “growth AUC” value was 0.995 (inactive).

As for `c1coc(-c2nc3ccccc3[nH]2)c1`, the “growth AUC” value is 1.02 (inactive).

As for `CC(Oc1ccc(Cl)cc1Cl)C(=O)O` (configuration not stated), the “growth AUC” value is 1.02 (inactive).

Regarding `N#Cc1cc(I)c(O)c(I)c1`, the “growth AUC” value is 1.02 (inactive).

On to `CCC(C)Nc1c([N+](=O)[O-])cc(C(C)(C)C)cc1[N+](=O)[O-]` (configuration not stated), for which the “growth AUC” value is 0.975 (inactive).

On to `c1cc2c3c(cccc3c1)CC2`, for which the “growth AUC” value is 1 (inactive).

With `CSC1=N[C@@](C)(c2ccccc2)C(=O)N1Nc1ccccc1`, the “growth AUC” value is 0.988 (inactive).

On to `CC1(C)CN=C(NN=C(/C=C/c2ccc(C(F)(F)F)cc2)/C=C/c2ccc(C(F)(F)F)cc2)NC1`, for which the “growth AUC” value was 1 (inactive).

On to `CCOc1cc(Oc2ccc(C(F)(F)F)cc2Cl)ccc1[N+](=O)[O-]`, for which the “growth AUC” value is 0.602 (active).

With `Nc1cccc(Cl)c1Cl`, the “growth AUC” value is 1.01 (inactive).

Take `CCNS(=O)(=O)C(F)(F)C(F)(F)C(F)(F)C(F)(F)C(F)(F)C(F)(F)C(F)(F)C(F)(F)F`: the “growth AUC” value was 0.995 (inactive).

Take `Nc1ccc(Cc2ccc(N)c(Cl)c2)cc1Cl`: the “growth AUC” value is 1 (inactive).

As to `COc1nc(C)nc(NC(=O)NS(=O)(=O)c2ccccc2CCC(F)(F)F)n1`, the “growth AUC” value is 0.967 (inactive).

On to `CCOP(=O)(OCC)OP(=O)(OCC)OCC`, for which the “growth AUC” value was 0.976 (inactive).

For the compound `CCNP(=S)(OC)O/C(C)=C/C(=O)OC(C)C` (configuration not stated), the “growth AUC” value is 0.987 (inactive).

Turning to `CCN(CC)N=O`, the “growth AUC” value was 1.01 (inactive).

Turning to `COC(=O)C(C)N(C(=O)Cc1ccccc1)c1c(C)cccc1C` (configuration not stated), the “growth AUC” value is 0.967 (inactive).

Take `C#CCN1C(=O)COc2cc(F)c(N3C(=O)C4=C(CCCC4)C3=O)cc21`: the “growth AUC” value was 1.01 (inactive).

For the compound `N#Cc1c(Cl)c(Cl)c(Cl)c(C#N)c1Cl`, the “growth AUC” value was 0.974 (inactive).

In a further experiment the test system is Escherichia coli ED1a. The description is as above. The note with it: 20 µM; 24 h. The method, boiled down:
as §1
Regarding `C/C(=N\NC(=O)Nc1cc(F)cc(F)c1)c1ncccc1C(=O)[O-].[Na+]`, the “growth AUC” value was 0.973 (inactive).

`OC(Cc1ccccc1Cl)(Cn1cncn1)C1(Cl)CC1` (configuration not stated): the “growth AUC” value was 0.993 (inactive).

On to `COC(=O)C1(O)c2ccccc2-c2ccccc21`, for which the “growth AUC” value was 0.966 (inactive).

In the case of `Cc1occc1C(=O)Nc1ccccc1`, the “growth AUC” value is 0.966 (inactive).

On to `Clc1ccc(C(c2ccc(Cl)cc2)C(Cl)Cl)cc1`, for which the “growth AUC” value is 1.02 (inactive).

Turning to `CC1(C)C(C=C(Cl)Cl)C1C(=O)OC(C#N)c1ccc(F)c(Oc2ccccc2)c1` (mixture of isomers), the “growth AUC” value is 0.956 (inactive).

Take `COc1cc(C)c(C(=O)c2c(OC)ccc(Br)c2C)c(OC)c1OC`: the “growth AUC” value was 1.01 (inactive).

As to `ClC1C(Cl)C(Cl)C(Cl)C(Cl)C1Cl` (configuration not stated), the “growth AUC” value was 0.985 (inactive) and 1.04 (inactive) and 1.03 (inactive).

For the compound `Cc1ccc(NC(=O)c2snnc2C)cc1Cl`, the “growth AUC” value was 0.968 (inactive).

`CN(C)C(=O)C(c1ccccc1)c1ccccc1`: the “growth AUC” value was 0.98 (inactive).

For the compound `Cc1cnc(C2=NC(C)(C(C)C)C(=O)N2)c(C(=O)O)c1` (configuration not stated), the “growth AUC” value was 0.999 (inactive).

Consider `CCNc1nc(NCC)nc(SC)n1`, for which the “growth AUC” value is 1.02 (inactive).

Consider `O=c1oc2ccccc2c(O)c1C1CC(c2ccc(-c3ccccc3)cc2)Cc2ccccc21` (configuration not stated), for which the “growth AUC” value was 1 (inactive).

For the compound `Oc1ccc(-c2ccccc2)cc1`, the “growth AUC” value was 0.991 (inactive).

Consider `CNC(=O)N(C)c1nnc(C(C)(C)C)s1`, for which the “growth AUC” value was 0.99 (inactive).

Consider `COP(=O)(OC)Oc1ccc(SC)c(C)c1`, for which the “growth AUC” value is 1 (inactive).

For `CC(C)N1C(=O)c2ccccc2NS1(=O)=O`, the “growth AUC” value was 0.972 (inactive).

Turning to `COP(=O)(OC)C(O)C(Cl)(Cl)Cl` (configuration not stated), the “growth AUC” value is 1.02 (inactive).

Take `CCOP(=O)(NC(C)C)Oc1ccc(S(C)(=O)=O)c(C)c1` (configuration not stated): the “growth AUC” value is 1.03 (inactive).

Turning to `CCOP(=S)(OCC)SCS(=O)(=O)C(C)(C)C`, the “growth AUC” value is 1.01 (inactive).

Take `CCCN(CC1CC1)c1c([N+](=O)[O-])cc(C(F)(F)F)cc1[N+](=O)[O-]`: the “growth AUC” value was 1.01 (inactive).

In the case of `c1coc(-c2nc3ccccc3[nH]2)c1`, the “growth AUC” value was 1.01 (inactive).

Turning to `CC(Oc1ccc(Cl)cc1Cl)C(=O)O` (configuration not stated), the “growth AUC” value was 0.978 (inactive).

`N#Cc1cc(I)c(O)c(I)c1`: the “growth AUC” value is 0.891 (inactive).

In the case of `CCC(C)Nc1c([N+](=O)[O-])cc(C(C)(C)C)cc1[N+](=O)[O-]` (configuration not stated), the “growth AUC” value was 1.01 (inactive).

As for `c1cc2c3c(cccc3c1)CC2`, the “growth AUC” value was 1.01 (inactive).

As for `CSC1=N[C@@](C)(c2ccccc2)C(=O)N1Nc1ccccc1`, the “growth AUC” value is 1.01 (inactive).

For the compound `CC1(C)CN=C(NN=C(/C=C/c2ccc(C(F)(F)F)cc2)/C=C/c2ccc(C(F)(F)F)cc2)NC1`, the “growth AUC” value was 0.992 (inactive).

On to `CCOc1cc(Oc2ccc(C(F)(F)F)cc2Cl)ccc1[N+](=O)[O-]`, for which the “growth AUC” value was 1.01 (inactive).

With `Nc1cccc(Cl)c1Cl`, the “growth AUC” value was 1.04 (inactive).

In the case of `CCNS(=O)(=O)C(F)(F)C(F)(F)C(F)(F)C(F)(F)C(F)(F)C(F)(F)C(F)(F)C(F)(F)F`, the “growth AUC” value was 0.987 (inactive).

Consider `Nc1ccc(Cc2ccc(N)c(Cl)c2)cc1Cl`, for which the “growth AUC” value was 1.01 (inactive).

Regarding `COc1nc(C)nc(NC(=O)NS(=O)(=O)c2ccccc2CCC(F)(F)F)n1`, the “growth AUC” value was 0.997 (inactive).

Turning to `CCOP(=O)(OCC)OP(=O)(OCC)OCC`, the “growth AUC” value was 0.982 (inactive).

In the case of `CCNP(=S)(OC)O/C(C)=C/C(=O)OC(C)C` (configuration not stated), the “growth AUC” value was 1 (inactive).

Turning to `CCN(CC)N=O`, the “growth AUC” value was 1.01 (inactive).

In the case of `COC(=O)C(C)N(C(=O)Cc1ccccc1)c1c(C)cccc1C` (configuration not stated), the “growth AUC” value was 0.995 (inactive).

`C#CCN1C(=O)COc2cc(F)c(N3C(=O)C4=C(CCCC4)C3=O)cc21`: the “growth AUC” value was 0.98 (inactive).

For the compound `N#Cc1c(Cl)c(Cl)c(Cl)c(C#N)c1Cl`, the “growth AUC” value is 0.967 (inactive).
